Source: PubChem BioAssay (NCATS)
Records with an inconclusive call do not appear. Activity calls are given as the source filed them. The call rests on the fitted dose curve; in most records, active means well fitted inhibition curve with a large enough effect; inconclusive means small, poorly fitted or top-dose-only effect; inactive means flat fitted curve, though single readings scatter.

These compounds were tested on CRL-7250 (assay: qHTS assay to identify novel small-molecules to repurpose for Merkel cell carcinoma treatment (AID 1296009; further: nearly all actives have a fitted effect of over 60% in size)). Conditions: MCC and control cell lines, CellTiter-Glo viability, 72 h; series mostly up to 92 µM; activity change, negative = cytotoxicity: at the top concentration.
Outline: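 After compound transfer in DMSO, plates were kept 72 hr at 37 degree celsius. Luminescent ATP signal from CellTiter-Glo served as viability measure, normalized against DMSO and no-cell controls.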

| Compound | outcome |
| --- | --- |
| C=CC1(C)CC2CCC3C(C)(C(=O)O)CCCC3(C)C2=CC1=O (stereo not given) | inactive |
| CCOc1nc2c(N)ncnc2n1CC | inactive |
| CC(=O)OC(C)(C)/C=C/C(=O)[C@](C)(O)C1[C@H](O)C[C@@]2(C)[C@@H]3CC=C4[C@@H](C[C@H](O[C@@H]5O[C@H](CO)[C@@H](O)[C@H](O)[C@H]5O)C(=O)C4(C)C)[C@]3(C)C(=O)C[C@]12C (stereo not given in full) | inactive [at 17.4 µM] |
| COc1ccc(O[C@@H]2O[C@H](CO)[C@@H](O)[C@H](O)[C@H]2O)cc1OC | inactive |
| COc1ccc(NC(=O)C2C[C@H](C)CC[C@H]2C(C)C)cc1 (stereo not given in full) | inactive |
| COc1cc2c(cc1O)CC(O)(CO)C(CO)C2c1ccc(OC2OC(CO)C(O)C(O)C2O)c(OC)c1 (stereo not given) | inactive [at 17.4 µM] |
| CC(=O)c1c(O)cc2cccc3c2c1CC(C)(O)O3 (stereo not given) | inactive |
| O=C(O)Cc1cc(I)c(Oc2ccc(O)c(I)c2)c(I)c1 | inactive |
| COc1c2c(c(C)c3c1C(=O)OC3)OC1(C)CC(O)C34OC(OC)(CCC3(C)C1C2)OC4(C)CO (stereo not given) | inactive [at 17.4 µM] |
| CC1=C(C)C(=O)OC(C(C)C2CCC3C4C5OC5C5(O)CC(OC6OC(CO)C(OC7OC(C)C(O)C(O)C7O)C(O)C6O)CC(O)C5(C)C4CCC23C)C1 (stereo not given) | inactive [at 17.4 µM] |
